Test results reported in PubChem BioAssay (Tox21).
Several values for one entry are separate records, joined by “and”; a condition that tells them apart may be missing. Identical values can stand only once. Activity calls are given as the source filed them. Where a call stands in place of a potency, no number is given. Unless noted, calls come from the whole dose curve; as a rule, active = well fitted curve in the direction sought with a large enough effect in the repeat runs; inconclusive = weak or mixed curves; inactive = no such curve, though single readings can be large; an effect the other way counts as inactive or inconclusive.

Experiments:
[1] = qHTS assay to identify small molecule antagonists of the glucocorticoid receptor (GR) signaling pathway - cell viability counter screen (AID 720693); note: nearly all actives have a fitted effect of over 55% in size; note: potency is the fitted concentration of half-maximal effect
[2] = qHTS assay for identifying genotoxic compounds that show differential cytotoxicity against isogenic chicken DT40 cell lines with known DNA damage response pathways - wild type cell line (AID 743012); note: nearly all actives have a fitted effect of over 60% in size; note: potency is the fitted concentration of half-maximal effect
Outline: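 Viability of DNA repair-proficient chicken DT40 cells was assessed by CellTiter-Glo luminescence following 40 h compound exposure at 37 C/5% CO2.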

[3] = qHTS assay for identifying genotoxic compounds that show differential cytotoxicity against isogenic chicken DT40 cell lines with known DNA damage response pathways - Rad54/Ku70 mutant cell line (AID 743015); note: nearly all actives have a fitted effect of over 60% in size; note: potency is the fitted concentration of half-maximal effect
[4] = target: Androgen receptor (Homo sapiens) (UniProt P10275); assay: qHTS assay to identify small molecule agonists of the androgen receptor (AR) signaling pathway using the MDA cell line (AID 743040; note: nearly all actives have a fitted effect of over 20% in size; note: potency is the fitted concentration of half-maximal effect)
Outline: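 Cell-based luciferase reporter: MDA-kb2, MMTV promoter (AR + GR response elements). 16 h compound exposure at 37C; ONE-Glo, 30 min RT, luminescence.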

[5] = qHTS assay to identify small molecule antagonists of the androgen receptor (AR) signaling pathway using the MDA cell line - cell viability counter screen (AID 743041; note: nearly all actives have a fitted effect of over 45% in size; note: potency is the fitted concentration of half-maximal effect)
Outline: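 In this qHTS counter assay, fluorescence intensity after CellTiter-Fluor addition indicated viability of MDA-kb2 AR-luc cells given compounds and R1881 for 16 h at 37C.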

[6] = target: Androgen receptor (Homo sapiens) (UniProt P10275); assay: qHTS assay to identify small molecule antagonists of the androgen receptor (AR) signaling pathway using the MDA cell line (AID 743042; note: nearly all actives have a fitted effect of over 55% in size; note: potency is the fitted concentration of half-maximal effect)
Outline: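 MDA-kb2 cells (human breast carcinoma, stably carrying an MMTV-luciferase reporter responsive to AR and GR) were plated at 3,000 cells/well and preincubated 5 hr at 37C, then given compound plus R1881 agonist for 16 h. ONE-Glo luminescence was read.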

[7] = qHTS assay to identify small molecule antagonists of the thyroid receptor (TR) signaling pathway - cell viability counter screen (AID 743064); note: nearly all actives have a fitted effect of over 50% in size; note: potency is the fitted concentration of half-maximal effect
Outline: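 In rat pituitary GH3.TRE-Luc reporter cells co-exposed to compound and 1 nM T3 for 23.5 h, cytotoxicity was assessed with CellTiter-Fluor in the same wells, read by fluorescence.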

[8] = qHTS assay to identify small molecule antagonists of the thyroid receptor (TR) signaling pathway (AID 743065); note: nearly all actives have a fitted effect of over 55% in size; note: potency is the fitted concentration of half-maximal effect
Outline: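 GH3.TRE-Luc rat pituitary cells carrying two TR response elements driving luciferase were plated for 4 h, given compound plus 1 nM T3 (final), and incubated 23.5 h at 37 C. ONE-Glo luminescence measured reporter inhibition; CellTiter-Fluor fluorescence tracked cytotoxicity.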

[9] = qHTS assay to identify small molecule antagonists of the estrogen receptor alpha (ER-alpha) signaling pathway - cell viability counter screen (AID 743074; calls by dose curve;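 note: HEK293 cells carrying ER-alpha-UAS-bla reporter stimulated with 17beta-estradiol; nearly all actives have a fitted effect of over 45% in size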; note: potency is the fitted concentration of half-maximal effect)
[10] = target: Estrogen receptor (Homo sapiens) (UniProt P03372); assay: qHTS assay to identify small molecule agonists of the estrogen receptor alpha (ER-alpha) signaling pathway (AID 743075; calls by dose curve;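 note: HEK293 GripTite cells with ER-alpha and UAS-driven beta-lactamase reporter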; note: potency is the fitted concentration of half-maximal effect); settings: HEK293 ER-alpha-UAS-bla, beta-lactamase FRET ratio, 18 h; activation: at 70.1 µM (top of the series)
Aromatase (Homo sapiens) = Aromatase (Homo sapiens) (UniProt P11511); assay: qHTS assay to identify aromatase inhibitors (AID 743083); note: nearly all actives have a fitted effect of over 55% in size; note: potency is the fitted concentration of half-maximal effect
[11] = qHTS assay to identify aromatase inhibitors - cell viability counter screen (AID 743084); note: potency is the fitted concentration of half-maximal effect
[12] = system: thyroid hormone receptor (rat, GH3 cells); assay: qHTS assay to identify small molecule agonists of the thyroid receptor (TR) signaling pathway (AID 743066; calls by dose curve)
[13] = target: Estrogen receptor (Homo sapiens) (UniProt P03372); assay: qHTS assay to identify small molecule antagonists of the estrogen receptor alpha (ER-alpha) signaling pathway (AID 743069; active = well fitted curve in the direction sought with a large enough effect in the signal ratio in the repeat runs, not every such curve was filed as active; inconclusive = weak or mixed curves, or effect the other way; inactive = no such curve, though single readings can be large or run the other way; the % refers to the signal ratio)
Outline: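 A 17beta-estradiol challenge was applied right after compound transfer to ER-alpha-UAS-bla HEK293 cells previously kept in charcoal-stripped serum. Plates stood 18 hr at 37C and 5% CO2; fluorescence was read following 2 hr FRET substrate loading at room temperature.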

[14] = target: Estrogen receptor (Homo sapiens) (UniProt P03372); assay: qHTS assay to identify small molecule agonists of the estrogen receptor alpha (ER-alpha) signaling pathway using the BG1 cell line (AID 743079); settings: BG1Luc4E2 cells, ERE-luciferase agonist, 22 h; at 70.3 µM (top of the series); note: nearly all actives have a fitted effect of over 20% in size
[15] = qHTS assay to identify small molecule antagonists of the estrogen receptor alpha (ER-alpha) signaling pathway using the BG1 cell line (AID 743080; calls by dose curve;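 note: BG1 cells stimulated with 17beta-estradiol alongside compound; nearly all actives have a fitted effect of over 25% in size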)
Outline: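 BG1-Luc-4E2 cells (endogenous full-length ER-alpha, 4xERE luciferase) hormone-starved 5 days in charcoal-stripped FBS, plated 4,000/well for 24 h, then compound plus 17beta-estradiol for 21.5 h at 37 C; ONE-Glo luminescence read.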

[16] = qHTS assay to identify small molecule antagonists of the estrogen receptor alpha (ER-alpha) signaling pathway using the BG1 cell line - cell viability counter screen (AID 743081);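 note: compound given together with 17beta-estradiol as the ER stimulus; nearly all actives have a fitted effect of over 45% in size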; note: potency is the fitted concentration of half-maximal effect
[17] = qHTS assay to identify small molecule antagonists of the androgen receptor (AR) signaling pathway - cell viability counter screen (AID 743033; note: nearly all actives have a fitted effect of over 45% in size; note: potency is the fitted concentration of half-maximal effect)
[18] = qHTS assay for identifying genotoxic compounds that show differential cytotoxicity against isogenic chicken DT40 cell lines with known DNA damage response pathways - Rev3 mutant cell line (AID 743014); note: nearly all actives have a fitted effect of over 55% in size; note: potency is the fitted concentration of half-maximal effect
[19] = target: Androgen receptor (Homo sapiens) (UniProt P10275); assay: qHTS assay to identify small molecule antagonists of the androgen receptor (AR) signaling pathway (AID 743035; active = well fitted inhibition curve with a large enough effect in the signal ratio in the repeat runs, not every such curve was filed as active; inconclusive = weak or mixed curves, or effect the other way; inactive = no such curve, though single readings can be large or run the other way; the % refers to the signal ratio)
Outline: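 Reporter HEK293 cells were exposed to compounds and R1881 overnight (16 h, 37C); beta-lactamase activity was then quantified by FRET fluorescence.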

Sequence of Estrogen receptor (Homo sapiens) (P03372 whole entry, looked up): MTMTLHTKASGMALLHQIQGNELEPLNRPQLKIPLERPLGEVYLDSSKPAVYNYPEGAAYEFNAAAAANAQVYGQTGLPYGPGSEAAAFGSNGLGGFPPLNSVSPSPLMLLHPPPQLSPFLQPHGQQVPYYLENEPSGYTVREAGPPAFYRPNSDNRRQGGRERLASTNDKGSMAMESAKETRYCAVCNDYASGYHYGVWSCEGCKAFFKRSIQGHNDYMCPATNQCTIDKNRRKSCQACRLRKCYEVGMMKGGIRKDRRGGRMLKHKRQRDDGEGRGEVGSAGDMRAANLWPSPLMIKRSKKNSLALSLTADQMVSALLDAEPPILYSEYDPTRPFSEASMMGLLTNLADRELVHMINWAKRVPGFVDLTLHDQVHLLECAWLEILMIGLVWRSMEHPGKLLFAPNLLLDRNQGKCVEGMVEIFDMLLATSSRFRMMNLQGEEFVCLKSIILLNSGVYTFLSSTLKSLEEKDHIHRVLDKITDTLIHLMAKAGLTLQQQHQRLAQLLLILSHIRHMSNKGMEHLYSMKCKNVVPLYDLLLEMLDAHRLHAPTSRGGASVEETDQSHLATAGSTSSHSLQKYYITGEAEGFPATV
Sequence of Aromatase (Homo sapiens) (P11511 whole entry, looked up): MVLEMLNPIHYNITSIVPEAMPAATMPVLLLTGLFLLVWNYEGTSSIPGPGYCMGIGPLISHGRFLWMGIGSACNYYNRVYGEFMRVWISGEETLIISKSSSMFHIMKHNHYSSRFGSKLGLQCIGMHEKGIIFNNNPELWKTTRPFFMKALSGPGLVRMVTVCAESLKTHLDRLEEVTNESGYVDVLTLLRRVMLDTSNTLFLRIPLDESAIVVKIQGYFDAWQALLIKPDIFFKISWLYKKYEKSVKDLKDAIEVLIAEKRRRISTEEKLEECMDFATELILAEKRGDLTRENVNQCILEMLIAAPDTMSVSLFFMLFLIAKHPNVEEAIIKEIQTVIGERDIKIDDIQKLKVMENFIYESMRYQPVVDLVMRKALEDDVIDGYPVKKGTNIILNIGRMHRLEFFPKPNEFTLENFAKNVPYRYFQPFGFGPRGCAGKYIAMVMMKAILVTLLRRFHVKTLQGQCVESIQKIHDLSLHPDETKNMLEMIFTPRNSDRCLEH
Sequence of Androgen receptor (Homo sapiens) (P10275 whole entry, looked up): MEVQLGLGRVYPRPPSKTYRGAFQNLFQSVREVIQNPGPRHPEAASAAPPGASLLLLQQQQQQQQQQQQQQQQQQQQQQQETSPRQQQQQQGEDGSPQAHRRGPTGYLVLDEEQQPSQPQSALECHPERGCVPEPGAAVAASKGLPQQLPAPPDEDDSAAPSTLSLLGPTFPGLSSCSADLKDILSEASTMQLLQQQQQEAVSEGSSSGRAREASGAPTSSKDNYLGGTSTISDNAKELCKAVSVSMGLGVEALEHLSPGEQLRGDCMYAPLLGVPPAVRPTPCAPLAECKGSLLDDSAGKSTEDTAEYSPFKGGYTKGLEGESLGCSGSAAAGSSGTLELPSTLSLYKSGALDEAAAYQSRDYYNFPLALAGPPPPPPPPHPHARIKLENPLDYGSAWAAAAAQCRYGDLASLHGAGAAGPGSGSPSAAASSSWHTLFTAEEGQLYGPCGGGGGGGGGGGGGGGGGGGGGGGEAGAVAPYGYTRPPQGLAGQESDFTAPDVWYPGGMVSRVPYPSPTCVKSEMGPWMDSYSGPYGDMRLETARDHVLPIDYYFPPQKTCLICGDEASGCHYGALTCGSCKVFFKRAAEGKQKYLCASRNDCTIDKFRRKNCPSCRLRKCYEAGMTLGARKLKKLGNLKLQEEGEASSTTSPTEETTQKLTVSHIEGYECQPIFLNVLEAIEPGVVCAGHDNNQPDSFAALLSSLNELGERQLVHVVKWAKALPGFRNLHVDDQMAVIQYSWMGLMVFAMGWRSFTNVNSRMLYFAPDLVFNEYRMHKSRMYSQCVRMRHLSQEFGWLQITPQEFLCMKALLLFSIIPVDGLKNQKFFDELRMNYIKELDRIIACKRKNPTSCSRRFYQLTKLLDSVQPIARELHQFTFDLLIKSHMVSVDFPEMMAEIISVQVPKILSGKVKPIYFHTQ

Row | SMILES | Potency [1] | Potency [2] | Potency [3] | Potency [4] | Potency [5] | Potency [6] | Potency [7] | Potency [8] | Potency [9] | Potency [10] | Potency (Aromatase (Homo sapiens)) | Potency [11] | Potency [12] | Potency [13] | activation [14] | Potency [15] | Potency [16] | Potency [17] | Potency [18] | Potency [19]
1 | C[n+]1cc2c3c(ccc2c2ccc4cc5c(cc4c21)OCO5)OCO3 | 6.74 µM (active) | 1.5 µM (active) | 1.5 µM (active) | inactive | 26.6 µM (active) | 18.8 µM (active) | 2.98 µM (active) | 2.66 µM (active) | 10.7 µM (active) | 15.1 µM [inconclusive] (active) | 11.9 µM (active) | 21.1 µM (active) | – | – | – | – | – | – | – | –
2 | CCN(CCC#N)c1ccc(N=Nc2c(Cl)cc([N+](=O)[O-])cc2Cl)cc1 | inactive | 13.7 µM (active) | 17.2 µM (active) | – | – | – | 24.3 µM (active) | 24.3 µM (active) | inactive | inactive | inactive | 24.3 µM (active) | inactive | inactive | -0.554% (inactive) | inactive | 27.3 µM (active) | – | – | –
3 | C[C@@H]1C[C@H]2[C@@H]3CCC4=CC(=O)C=C[C@]4(C)[C@@]3(Cl)[C@@H](O)C[C@]2(C)[C@@]1(OC(=O)c1ccco1)C(=O)CCl | inactive | 12.7 µM (active) | – | 0.0009 µM (active) | inactive | inactive | – | – | inactive | – | inactive | inactive | inactive | – | – | – | inactive | inactive | – | –
4 | O=[N+]([O-])c1cc(Cl)c(Cl)c(Cl)c1Cl | inactive | inactive | – | – | inactive | – | – | 60.9 µM (active) | inactive | – | – | 60.9 µM (active) | inactive | – | – | – | inactive | inactive | – | –
5 | CCCCCCCCOc1ccccc1C(=O)Nc1ccc(C(=O)OCC[N+](C)(CC)CC)cc1 | 23.9 µM (active) | – | 26.6 µM (active) | – | inactive | – | 26.6 µM (active) | 26.6 µM (active) | inactive | inactive | inactive | inactive | – | – | -29.5% (inactive) | inactive | inactive | inactive | 23.7 µM (active) | –
6 | Nc1ccc2cc(S(=O)(=O)O)cc(O)c2c1N=Nc1ccccc1C(F)(F)F | inactive | inactive | – | – | – | – | – | – | inactive | – | inactive | 17.2 µM (active) | inactive | – | – | – | – | inactive | – | –
7 | Oc1ccc(Cl)cc1Sc1cc(Cl)ccc1O | 16.9 µM (active) and 19.5 µM (active) | – | 16.8 µM (active) and 24.3 µM (active) | – | 29.8 µM (active) and 61 µM (active) | – | 11.9 µM (active) and 7.68 µM (active) | 5.96 µM (active) and 2.73 µM (active) | 19 µM (active) and 38.8 µM (active) | inactive | 26.6 µM (active) and 27.3 µM (active) | – | inactive | – | – | inactive | inactive | 21.3 µM (active) and 13.8 µM (active) | 11.9 µM (active) and 19.3 µM (active) | –
8 | Cc1cc(O)c(C(C)(C)C)cc1Sc1cc(C(C)(C)C)c(O)cc1C | 10.9 µM (active) | – | 12.2 µM (active) | inactive | 38.5 µM (active) | 24.3 µM (active) | 3.43 µM (active) | 2.43 µM (active) | 17.3 µM (active) | – | 13.7 µM (active) | 30.6 µM (active) | inactive | – | – | – | 54.4 µM (active) | 15.5 µM (active) | 12.2 µM (active) | –
9 | CNC(=O)c1ccccc1 | inactive | – | inactive | – | inactive | – | inactive | inactive | inactive | inactive | inactive | inactive | inactive | inactive | -14.7% (inactive) | inactive | inactive | inactive | inactive | –
10 | NNc1nc(-c2ccc(N)cc2)cs1 | inactive | 17.2 µM (active) | 10.9 µM (active) | – | – | – | – | – | inactive | inactive | – | 27.3 µM (active) | inactive | – | -1.53% (inactive) | inactive | – | inactive | – | –
11 | COCCCC/C(=N\OCCN)c1ccc(C(F)(F)F)cc1 | inactive | 6.68 µM (active) | – | – | – | – | 13.3 µM (active) | 11.9 µM (active) | – | inactive | 21.1 µM (active) | inactive | – | inactive | -27% (inactive) | inactive | inactive | – | – | –
12 | CCCCCCCCCCC=O | inactive | – | inactive | inactive | inactive | inactive | inactive | inactive | inactive | – | inactive | inactive | inactive | – | – | – | inactive | inactive | inactive | inactive
13 | CCCN(CCC)c1c([N+](=O)[O-])cc(C(F)(F)F)c(N)c1[N+](=O)[O-] | 48.9 µM (active) | 12.2 µM (active) | – | – | – | – | 13.6 µM (active) | 13.6 µM (active) | – | – | 15.3 µM (active) | 54.3 µM (active) | – | – | – | – | – | – | – | –
14 | CC[C@H]1O[C@]2(CC[C@@H]1C)C[C@@H]1C[C@@H](C/C=C(\C)C[C@@H](C)/C=C/C=C3\CO[C@@H]4[C@H](O)C(C)=C[C@@H](C(=O)O1)[C@]34O)O2 | 13.7 µM (active) | 6.06 µM (active) | 6.06 µM (active) | – | – | – | 6.06 µM (active) | 5.4 µM (active) | 43.3 µM (active) | – | 30.4 µM (active) | 27.1 µM (active) | – | – | – | – | 60.6 µM (active) | inactive | – | –
